This passage reports Potency, viability change, negative = cytotoxic and activity change, negative = cytotoxicity results from PubChem BioAssay (Tox21).

Assay [1] is described as follows: cAMP Responsive Elements (CRE) small molecule antagonists, cell-based qHTS assay: qHTS cell viability counter screen (AID 2060913). Further: nearly all actives have a fitted effect of over 40% in size. In outline:
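Cytotoxicity read in the same wells as the CRE-bla HEK293T antagonist assay: after 3 h compound with 0.25 uM NKH477 final and 2 h beta-lactamase substrate, CellTiter-Glo luminescence measured.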
For orientation: Quantitative high-throughput screening tests each substance at several concentrations.

A short description of assay [2]: cAMP Responsive Elements (CRE) small molecule agonists, cell-based qHTS assay: qHTS cell viability counter screen (AID 2060914). Further: nearly all actives have a fitted effect of over 50% in size. In outline: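 In the same wells as the reporter read, viability of CRE-bla HEK 293T cells was quantified by CellTiter-Glo luminescence after a 3 h compound exposure.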

Each structure is given as a SMILES string. Results filed as inconclusive are left out. Values without a mark were called inactive. The source made the active and inactive calls. The call rests on the fitted dose curve; in most records, active means well fitted cell-killing curve with a large enough effect in the repeat runs; inconclusive means weak or mixed curves, or effect the other way; inactive means flat fitted curve, though single readings scatter.
On the % scale 0 is the no-effect control and ±100 the full control effect.

Take `CN(C)CCOC(=O)C(c1ccccc1)C1(O)CCCC1` (stereo not drawn): the Potency entry in assay [1] and in assay [2] was “inactive” throughout.

For the compound `CCOC(=O)NCCOc1ccc(Oc2ccccc2)cc1`, the Potency result in assay [1] and in assay [2] was “inactive” throughout.

In the case of `CCCCNCC`, the Potency entry in assay [1] and in assay [2] was “inactive” each time.

Turning to `Oc1cccc(O)c1`, the Potency result in assay [1] and in assay [2] was “inactive” throughout.

As to `Oc1ccc2ccccc2c1N=Nc1ccccc1`, the Potency result in assay [1] and in assay [2] was “inactive” throughout.

For the compound `CCCCCCCCCOC(=O)c1ccccc1C(=O)OCCCCCCCCC`, the Potency entry in assay [1] and in assay [2] was “inactive” each time.

With `CCN(Cc1ccccc1)c1ccccc1`, the Potency entry in assay [1] and in assay [2] was “inactive” each time.

`CCOC(=O)C(=O)OCC`: the Potency entry in assay [1] and in assay [2] was “inactive” in each case.

In the case of `O=S(=O)(Oc1ccc(Cl)cc1Cl)c1ccccc1`, the Potency entry in assay [1] and in assay [2] was “inactive” in each case.

For `CC(C)(C)c1ccc(CCC=O)cc1`, the Potency entry in assay [1] and in assay [2] was “inactive” in each case.

On to `CO[Si](CCCCl)(OC)OC`, for which the Potency result in assay [1] and in assay [2] was “inactive” each time.

In the case of `Oc1ccc(Cc2ccccc2O)cc1`, the Potency entry in assay [1] and in assay [2] was “inactive” in each case.

For the compound `Cc1ccccc1N1CCN(CCc2nnc3n2CCCC3)CC1`, the Potency result in assay [1] and in assay [2] was “inactive” each time.

Regarding `CCN(CC)CCNc1ccc(CNC=O)c2sc3ccc(OC)cc3c(=O)c12`, the Potency result in assay [1] and in assay [2] was “inactive” in each case.

For `O=C(NC1CCN(CCc2c[nH]c3ccccc23)CC1)c1ccccc1`, the Potency entry in assay [1] and in assay [2] was “inactive” in each case.

In the case of `CC(C)=CCCC(C)C=O` (stereo not drawn), the Potency result in assay [1] and in assay [2] was “inactive” throughout.

With `COC(C)CCO` (stereo not drawn), the Potency entry in assay [1] and in assay [2] was “inactive” throughout.

As for `COCCOCCOCCOC`, the Potency result in assay [1] and in assay [2] was “inactive” in each case.

For `CC(=O)OCC(=O)[C@@]1(OC(C)=O)[C@@H](C)C[C@H]2[C@@H]3C[C@H](F)C4=CC(=O)C=C[C@]4(C)[C@@]3(F)[C@@H](O)C[C@@]21C`, the Potency entry in assay [1] and in assay [2] was “inactive” in each case.

With `CCCCCCCCCCOS(=O)(=O)O`, the Potency entry in assay [1] and in assay [2] was “inactive” each time.

On to `CC1=CC(=O)NS(=O)(=O)O1`, for which the Potency result in assay [1] and in assay [2] was “inactive” in each case.

Regarding `CCCCCCOC(C)=O`, the Potency entry in assay [1] and in assay [2] was “inactive” in each case.

`COc1c(Cl)c(Cl)c(Cl)c(Cl)c1Cl`: the Potency entry in assay [1] and in assay [2] was “inactive” throughout.

In the case of `COCCOc1cc2cc(C(=O)NC3CCN(C(C)C)CC3)n(CC(=O)Nc3ccc(Cl)cn3)c2cn1`, the Potency entry in assay [1] and in assay [2] was “inactive” each time.

Regarding `CCCCOCC(C)O` (stereo not drawn), the Potency result in assay [1] and in assay [2] was “inactive” each time.

Turning to `C=C(C)CNCC`, the Potency entry in assay [1] and in assay [2] was “inactive” throughout.

Take `O=C(NCC1CN(c2ccc(N3CCOCC3=O)cc2)C(=O)O1)c1ccc(Cl)s1` (stereo not drawn): the Potency result in assay [1] and in assay [2] was “inactive” throughout.

As to `C=C(C)[C@@H]1CCC2=CCC[C@@H](C)[C@]2(C)C1`, the Potency result in assay [1] and in assay [2] was “inactive” each time.

For `CCOc1ccc(NC(C)=O)cc1`, the Potency result in assay [1] and in assay [2] was “inactive” each time.

Turning to `O=C1OC2(c3ccccc31)c1cc(Br)c(O)c(Br)c1Oc1c2cc(Br)c(O)c1Br`, the Potency entry in assay [1] and in assay [2] was “inactive” throughout.

Turning to `CC(C)(C)C1CCCCC1O` (stereo not drawn), the Potency result in assay [1] and in assay [2] was “inactive” throughout.

As for `C1CSCCS1`, the Potency entry in assay [1] and in assay [2] was “inactive” in each case.

Consider `CCCCCCCC(OC)OC`, for which the Potency entry in assay [1] and in assay [2] was “inactive” each time.

For `CCN(CCO)CCCC(C)Nc1ccnc2cc(Cl)ccc12` (stereo not drawn), the viability change, negative = cytotoxic in assay [1] was 24.8% [at 8.39 µM]. For the same compound, the activity change, negative = cytotoxicity in assay [2] was -9.15% [at 8.39 µM].

Regarding `Clc1ccccc1C(c1ccccc1)(c1ccccc1)n1ccnc1`, the Potency result in assay [1] and in assay [2] was “inactive” each time.

For the compound `N[C@@H](Cc1c[nH]c2ccccc12)C(=O)O`, the Potency result in assay [1] and in assay [2] was “inactive” each time.

`CC(C)=CCC/C(C)=C/C=N/O`: the Potency result in assay [1] and in assay [2] was “inactive” throughout.

`OCc1ccccc1`: the Potency entry in assay [1] and in assay [2] was “inactive” each time.

Regarding `C[N+](C)(C)CC(O)CC(=O)[O-]` (stereo not drawn), the Potency entry in assay [1] and in assay [2] was “inactive” throughout.

For `CCO/C=C1\N=C(c2ccccc2)OC1=O`, the Potency result in assay [1] and in assay [2] was “inactive” throughout.

With `CCOC(=O)c1cnc2c(cnn2CC)c1NN=C(C)C`, the Potency entry in assay [1] and in assay [2] was “inactive” in each case.

Turning to `c1ccc(CCc2ccccc2)cc1`, the Potency entry in assay [1] and in assay [2] was “inactive” throughout.

For `CC1CCC(C(C)CS)CC1S` (stereo not drawn), the Potency entry in assay [1] and in assay [2] was “inactive” throughout.

In the case of `Cc1cccc(C(=O)O)c1O`, the Potency result in assay [1] and in assay [2] was “inactive” in each case.

For `COc1cc(S(=O)(=O)Nc2ccccc2)c(OC)cc1N`, the Potency result in assay [1] and in assay [2] was “inactive” each time.

For `NC(CSCC(=O)O)C(=O)O` (stereo not drawn), the Potency result in assay [1] and in assay [2] was “inactive” in each case.

For `CN(C)CCCNCCC#N`, the Potency result in assay [1] and in assay [2] was “inactive” in each case.

Regarding `CC(C)(CO)CO`, the Potency result in assay [1] and in assay [2] was “inactive” throughout.

`CNCCO`: the Potency entry in assay [1] and in assay [2] was “inactive” in each case.
